Measured values as given in PubChem BioAssay (NCATS).
Unmarked numbers belong to inactive results. Records with an inconclusive call do not appear. Some of the results follow. Active and inactive are the calls of the source. Unless noted, the call rests on the fitted dose curve; in most records, active means well fitted curve in either direction with a large enough effect (not every such curve was filed as active); inconclusive means small, poorly fitted or top-dose-only effect, or another doubt; inactive means flat fitted curve, though single readings scatter.

Legend:
[1] = biological target: Fructose-bisphosphate aldolase A (Oryctolagus cuniculus) (UniProt P00883); test: qHTS Assay for Inhibitors of Fructose-1,6-bisphosphate Aldolase from Giardia Lamblia: Rabbit FBPA Selectivity (AID 2794; active means well fitted inhibition curve with a large enough effect; further: on the % scale 0 is the no-effect control and ±100 the full control effect; nearly all actives have a fitted effect of over 60% in size)
Procedure, shortened: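 Room-temperature coupled fluorescence assay using rabbit aldolase. Steps: coupling enzymes, compound (up to 57.5 uM final), 10 min; substrate plus detection reagent, 20 min; read 525/598 nm.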

[2] = biological target: Lysosomal acid glucosylceramidase (Homo sapiens) (UniProt P04062); test: Glucocerebrosidase-p2 (AID 348; in the data active means potency below about 10 µM; further: potency means the concentration at half of the fitted maximal effect); settings: purified GBA, blue fluorogenic substrate, 40 min
Procedure, shortened: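 Normal human glucocerebrosidase (0.2 nM) with blue fluorogenic substrate (80 uM final) in citrate/phosphate pH 5.9 with 10mM sodium taurocholate, 0.01% tween-20; 40 min RT, NaOH/glycine stop; fluorescence Ex 365/Em 440; AC50 from a titration from 0.6 nM upwards.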

[3] = AP1 Signaling Pathway (AID 357); settings: ME-180 AP-1-bla reporter, EGF-induced, beta-lactamase ratio, 5 h; at 7.69 µM (top of the series) unless noted;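 further: ME-180 reporter cells stimulated with EGF at its EC50 level; on the % scale 0 is the no-effect control and ±100 the full control effect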
Procedure, shortened: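 Read-out was the 460nm/530nm emission ratio (excitation 405nm) after CCF4 loading for 2.5 hours at room temperature. Cells carried an AP-1-driven beta-lactamase reporter, were stimulated with EC50 EGF plus compound for 5 hours, and AC50 values came from titrations.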

[4] = biological target: Cytochrome P450 1A2 (Homo sapiens) (UniProt P05177); test: p450-cyp1a2 (AID 410; calls by dose curve; further: potency means the concentration at half of the fitted maximal effect;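 on activity change, negative = inhibition: -100% = full effect of reference inhibitor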)
Procedure, shortened: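 20nM CYP1A2, 100uM Luciferin-ME (=Km), 100mM KPO4; cpd 10 min RT; +NADPH regen, 60 min RT; stop/detect 20 min; luminescence. Normalized to furafylline 57 uM = full inhibition.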

[5] = NFAT Signaling Pathway (AID 444); settings: Jurkat NFAT-bla M1, carbachol, beta-lactamase ratio, 5 h; at 7.69 µM (top of the series) unless noted;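 further: carbachol stimulus at about its EC50 of 1 µM final; on the % scale 0 is the no-effect control and ±100 the full control effect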
Procedure, shortened: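 Read-out: CCF4 FRET ratio (460 nm/530 nm) after 1 h RT dye loading, used for %activity and AC50 from titration series. Cells: Jurkat NFAT-β-lactamase/M1 line, treated with compound plus 1 uM carbachol for 5 h, 37 °C.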

[6] = Stat Signaling Pathway (AID 446); settings: ME-180 (cervical carcinoma) SIE beta-lactamase reporter, IL-6 stimulated, 5 h; at 7.69 µM (top of the series) unless noted;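 further: ME-180 cervical cancer cells given 40 pM IL-6 alongside compound; SIE-controlled beta-lactamase reporter measured as 460/530 nm FRET emission ratio; on the % scale 0 is the no-effect control and ±100 the full control effect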
Procedure, shortened: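 Overnight-plated ME-180 cells bearing a STAT Inducible Element beta-lactamase reporter; 5 h co-exposure to compound and 40 pM IL-6; values normalized to 300 pM IL-6 and 125 nM JAK inhibitor controls.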

[7] = biological target: Glucocorticoid receptor (Homo sapiens) (UniProt P04150); test: GR-GFP Redistribution (AID 450;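 active means compounds whose dose series gives a full or clear partial fitted curve of increased nuclear translocation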; further: potency means the concentration at half of the fitted maximal effect); settings: U2OS GR-GFP nuclear translocation, laser cytometry, 2 h
[8] = biological target: Glucocorticoid receptor (Homo sapiens) (UniProt P04150); test: GR-EFC Redistribution (AID 451; calls by dose curve; further: potency means the concentration at half of the fitted maximal effect); settings: CHO-K1 GR-EFC translocation, beta-gal luminescence, 2 h
Procedure, shortened: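 Translocation of GR-ED fusion to nuclear EA restores b-gal, read by luminescence after 1 h room-temperature detection. Engineered CHO-K1 biosensor cells, 1,000/well, exposed 2 h at 37 C to titrations up to 46 uM final.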

[9] = biological target: Mitogen-activated protein kinase 10 (Mus musculus) (UniProt Q61831); test: JNK3 AlphaScreen Assay (AID 530);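 further: kinase came from lysate of stimulated human HepG2 cells; signal reports phosphorylation of biotinylated GST-cJun 1-79 at Ser73 with 10 µM ATP; on the % scale 0 is the no-effect control and ±100 the full control effect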
Procedure, shortened: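 Kinase buffer: 20 mM Tris-HCl pH 7.6, 10 mM MgCl2, 1 mM DTT, 0.1 mM Na3VO4, 0.01% Tween-20; ATP 10 uM. Substrate biotin-GST-cJun(1-79), enzyme from activated HepG2 lysates. Detection by Ser73 phospho-antibody AlphaScreen.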

[10] = biological target: 3',5'-cyclic-AMP phosphodiesterase 4B (Homo sapiens) (UniProt Q07343); test: qHTS Assay for Inhibitors of PDE-IV (AID 607; active means well fitted activation curve with a large enough effect in the main read-out, with a control signal flat, not every such curve was filed as active; further: % of control where 0% means no effect)
Procedure, shortened: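 Live HEK293 cells with a modified cyclic nucleotide-gated (CNG) channel report intracellular cAMP via membrane-potential dye fluorescence (ex 535/em 590 nm). Endogenous PDE-IV was targeted. Compounds were tested at up to 22.9 uM final; RO 20-1724 100 uM served as control.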

Cytochrome P450 1A2 (Homo sapiens), sequence (P05177 whole entry, looked up): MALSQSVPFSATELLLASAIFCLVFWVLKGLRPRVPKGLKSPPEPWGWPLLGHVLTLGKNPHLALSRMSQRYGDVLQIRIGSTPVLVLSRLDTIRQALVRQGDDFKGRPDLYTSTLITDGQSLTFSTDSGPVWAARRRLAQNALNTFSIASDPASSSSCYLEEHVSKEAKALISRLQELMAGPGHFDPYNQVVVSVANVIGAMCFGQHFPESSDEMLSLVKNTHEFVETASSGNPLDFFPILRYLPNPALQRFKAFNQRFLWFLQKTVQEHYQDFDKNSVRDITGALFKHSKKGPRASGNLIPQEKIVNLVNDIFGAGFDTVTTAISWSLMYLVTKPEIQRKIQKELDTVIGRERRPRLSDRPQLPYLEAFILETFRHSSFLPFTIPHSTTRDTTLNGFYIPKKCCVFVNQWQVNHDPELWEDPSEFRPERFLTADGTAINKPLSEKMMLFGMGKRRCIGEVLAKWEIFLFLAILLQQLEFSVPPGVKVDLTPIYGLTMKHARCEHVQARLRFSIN
Lysosomal acid glucosylceramidase (Homo sapiens), sequence (P04062 whole entry, looked up): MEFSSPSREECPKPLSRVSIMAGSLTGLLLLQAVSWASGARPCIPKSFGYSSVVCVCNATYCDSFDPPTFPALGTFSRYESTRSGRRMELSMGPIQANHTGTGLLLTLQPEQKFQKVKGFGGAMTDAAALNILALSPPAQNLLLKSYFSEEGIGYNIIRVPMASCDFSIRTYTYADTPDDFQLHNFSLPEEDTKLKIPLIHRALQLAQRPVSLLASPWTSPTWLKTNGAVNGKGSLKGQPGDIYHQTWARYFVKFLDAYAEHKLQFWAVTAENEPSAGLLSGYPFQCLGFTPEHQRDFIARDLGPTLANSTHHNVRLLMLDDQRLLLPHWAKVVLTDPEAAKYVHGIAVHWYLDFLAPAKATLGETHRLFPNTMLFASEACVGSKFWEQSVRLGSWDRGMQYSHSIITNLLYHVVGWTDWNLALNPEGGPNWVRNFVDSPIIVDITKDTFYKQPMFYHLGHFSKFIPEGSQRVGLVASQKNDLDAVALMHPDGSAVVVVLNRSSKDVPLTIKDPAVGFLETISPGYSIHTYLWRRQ
Glucocorticoid receptor (Homo sapiens), sequence (P04150 whole entry, looked up, the tested form may be a part): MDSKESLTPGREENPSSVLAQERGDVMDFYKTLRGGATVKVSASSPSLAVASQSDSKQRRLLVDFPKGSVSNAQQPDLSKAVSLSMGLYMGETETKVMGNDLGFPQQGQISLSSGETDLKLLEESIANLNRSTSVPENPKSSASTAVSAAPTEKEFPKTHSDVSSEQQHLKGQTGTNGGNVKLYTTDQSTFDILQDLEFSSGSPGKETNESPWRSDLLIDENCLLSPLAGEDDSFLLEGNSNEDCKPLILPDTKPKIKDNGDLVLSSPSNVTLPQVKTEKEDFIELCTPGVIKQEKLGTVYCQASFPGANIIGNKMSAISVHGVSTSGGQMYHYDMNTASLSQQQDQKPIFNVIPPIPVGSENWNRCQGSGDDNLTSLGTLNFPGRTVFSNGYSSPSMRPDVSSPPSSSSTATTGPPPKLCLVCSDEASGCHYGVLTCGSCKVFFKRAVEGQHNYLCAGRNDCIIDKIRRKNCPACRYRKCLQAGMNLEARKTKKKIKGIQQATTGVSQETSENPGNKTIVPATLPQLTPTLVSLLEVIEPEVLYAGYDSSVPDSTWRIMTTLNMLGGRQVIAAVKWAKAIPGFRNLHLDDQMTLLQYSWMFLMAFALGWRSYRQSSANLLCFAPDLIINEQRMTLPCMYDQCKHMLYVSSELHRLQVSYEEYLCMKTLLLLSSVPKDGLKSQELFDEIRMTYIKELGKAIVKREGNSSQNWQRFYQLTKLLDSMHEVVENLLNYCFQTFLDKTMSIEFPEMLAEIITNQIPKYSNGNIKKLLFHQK
3',5'-cyclic-AMP phosphodiesterase 4B (Homo sapiens), sequence (Q07343 whole entry, looked up): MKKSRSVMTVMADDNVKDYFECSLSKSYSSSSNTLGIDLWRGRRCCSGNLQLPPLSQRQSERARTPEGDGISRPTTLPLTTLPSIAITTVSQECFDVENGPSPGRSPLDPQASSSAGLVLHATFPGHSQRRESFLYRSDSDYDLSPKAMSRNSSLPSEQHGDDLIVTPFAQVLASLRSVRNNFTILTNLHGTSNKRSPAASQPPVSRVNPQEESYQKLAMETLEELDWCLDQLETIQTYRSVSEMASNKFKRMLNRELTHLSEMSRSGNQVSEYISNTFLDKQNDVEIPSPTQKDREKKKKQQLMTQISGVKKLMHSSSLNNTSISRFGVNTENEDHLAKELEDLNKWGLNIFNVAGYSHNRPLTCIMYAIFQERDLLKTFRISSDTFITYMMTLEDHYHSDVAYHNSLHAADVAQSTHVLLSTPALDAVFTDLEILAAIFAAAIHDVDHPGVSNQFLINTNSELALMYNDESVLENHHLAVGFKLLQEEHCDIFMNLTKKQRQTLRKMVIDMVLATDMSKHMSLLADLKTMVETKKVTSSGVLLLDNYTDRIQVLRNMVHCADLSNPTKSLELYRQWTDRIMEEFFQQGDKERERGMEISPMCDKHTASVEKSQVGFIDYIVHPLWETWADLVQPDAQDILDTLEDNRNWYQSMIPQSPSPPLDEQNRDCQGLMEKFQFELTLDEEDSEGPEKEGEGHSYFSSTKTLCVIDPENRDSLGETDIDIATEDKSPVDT
Fructose-bisphosphate aldolase A (Oryctolagus cuniculus), sequence (P00883 whole entry, looked up): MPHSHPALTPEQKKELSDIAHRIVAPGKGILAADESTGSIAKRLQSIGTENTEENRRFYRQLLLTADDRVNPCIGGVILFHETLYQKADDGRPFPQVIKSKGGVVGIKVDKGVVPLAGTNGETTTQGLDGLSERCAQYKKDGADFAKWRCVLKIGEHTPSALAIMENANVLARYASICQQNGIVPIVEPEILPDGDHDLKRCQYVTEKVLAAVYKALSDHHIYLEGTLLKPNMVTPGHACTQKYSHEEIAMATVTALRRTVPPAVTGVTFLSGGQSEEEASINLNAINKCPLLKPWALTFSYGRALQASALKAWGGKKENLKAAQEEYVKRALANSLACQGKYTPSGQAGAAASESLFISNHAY

With `O=C(CSc1cccc[n+]1[O-])c1ccc(-c2ccccc2)cc1` the outcome [1] was “inactive”.

With `CCN(CC(=O)O)CC(=O)O` the Potency [2] was > 11.4 µM, the activity change, negative = inhibition [3] was -0.0102% and the Potency [4] was “inactive”. For the same compound, the activity change, negative = inhibition [5] was 0.338%, the activity, negative = inhibition [6] was 13.7% and the Potency [7] was > 46 µM. The Potency [8] was > 9.22 µM, the Potency [9] was “inactive” and the Potency [10] was “inactive”.

With `O=C(O)c1c(-c2c3ccc(=O)cc-3oc3cc(O)ccc23)cc2ccccc2c1-c1ccccc1` the Potency [2] was > 11.4 µM, the activity change, negative = inhibition [3] was 8.03% and the activity change, negative = inhibition [4] was -17.6% [at 2.29 µM]. The activity change, negative = inhibition [5] was 2.16%, the activity, negative = inhibition [6] was 3.5% and the Potency [7] was > 46 µM. For the same compound, the Potency [8] was > 9.22 µM, the Potency [9] was “inactive” and the Potency [10] was “inactive”.

For `CN(C)Cc1cc(C(C)(C)C)ccc1-c1ccc(C(C)(C)C)cc1CN(C)C`, the Potency [2] was > 11.4 µM, the activity change, negative = inhibition [3] was 4.9% and the activity change, negative = inhibition [4] was -17.9% [at 2.29 µM]. For the same compound, the activity change, negative = inhibition [5] was 5.47%, the activity, negative = inhibition [6] was 1.89% and the Potency [7] was > 46 µM. The Potency [8] was > 9.22 µM, the Potency [9] was “inactive” and the Potency [10] was “inactive”.

In the case of `c1ccc(CCc2cccnc2)nc1`, the Potency [2] is reported as > 11.4 µM, the activity change, negative = inhibition [3] is reported as 12.9% and the Potency [4] is reported as 0.398 µM (active). For the same compound, the activity change, negative = inhibition [5] was 14.1%, the activity, negative = inhibition [6] was 0.19% and the Potency [7] was > 46 µM. The Potency [8] was > 9.22 µM, the Potency [9] was “inactive” and the Potency [10] was “inactive”.

For `Cc1cc(N2CCN(C)CC2)n2nc(-c3ccc(Cl)cc3)nc2n1`, the Potency [2] was > 11.4 µM, the activity change, negative = inhibition [3] was -1.96% and the Potency [4] was “inactive”. For the same compound, the activity change, negative = inhibition [5] was 13.2%, the activity, negative = inhibition [6] was 4.28% and the Potency [7] was > 46 µM. For the same compound, the Potency [8] was > 9.22 µM, the Potency [9] was “inactive” and the Potency [10] was “inactive”.
